This is an account of results in PubChem BioAssay.

Calls of active or inactive are those of the source.

Assay [1] can be described thus: optical density shifts of acrAB sulA E. coli – strain DRC41, OD650, 48 h, E. coli filamentation inducer project, primary screen (AID 1152).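 Further: E. coli MC1000 strain DRC41 lacking acrAB efflux pump and sulA.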 The following applies: higher = more signal, called active from +8 up or from −8 down.
The nature of assay [2]: probe aLefty1 binding on compound microarray – biochemical, small-molecule microarray, 635/667 nm fluorescence, primary screen (AID 1153).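 Further: score merges spot fluorescence with signal-to-noise ratio from the scanned slide images.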 The following applies: higher = more signal.
Assay [3] can be described thus: plasmodial surface anion channel blockers, osmotic lysis – cell-based, P. falciparum Indochina, OD700, 1 h, primary screen (AID 1154). The settings on record: P. falciparum Indochina infected RBC osmotic lysis, higher = more signal, called active from +8 up or from −8 down.
Assay [4] is described as follows: plasmodial surface anion channel blockers, osmotic lysis – cell-based, P. falciparum Indochina, OD700, 2 h, primary screen (AID 1155).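 Further: lysis reports solute entry through the parasite surface anion channel PSAC.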 The following applies: P. falciparum Indochina infected erythrocytes, higher = more signal, called active from +8 up or from −8 down.
A short description of assay [5]: changes in parasitized red cell lysis, either direction – P. falciparum Indochina, OD700, 3 h, PSAC antagonist project, primary screen (AID 1156). The settings on record: P. falciparum-infected erythrocytes, osmotic lysis, higher = more signal, called active from +8 up or from −8 down.
The nature of assay [6]: plasmodial surface anion channel blockers, osmotic lysis – cell-based, P. falciparum Indochina, OD700, 18 h, primary screen (AID 1157). The settings on record: P. falciparum Indochina infected erythrocytes, osmotic lysis OD700, 18 h; higher = more signal, called active from +8 up or from −8 down.
Assay [7] can be described thus: S6 kinase pathway phospho-S6 level changes – cell-based, A549, cytoblot, luminescence, serum-stimulated, primary screen (AID 1158).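 Further: serum-stimulated A549 lung adenocarcinoma cells; signal is phosphorylated S6 detected by cytoblot immunostaining with HRP secondary.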 The following applies: 5 h, higher = more signal.
The target of assay [8] is NADPH oxidase 2 (Homo sapiens) (UniProt P04839). The assay can be described thus: compounds shifting NOX2 Amplex Red fluorescence – cell-based, HEK293-NOX2, PMA-stimulated, NOX inhibitor project, primary screen (AID 1159). Further: test concentration not given here. The following applies: 45 min, higher = more signal, called active from +8 up or from −8 down.
Sequence of NADPH oxidase 2 (Homo sapiens) (P04839 whole entry, looked up): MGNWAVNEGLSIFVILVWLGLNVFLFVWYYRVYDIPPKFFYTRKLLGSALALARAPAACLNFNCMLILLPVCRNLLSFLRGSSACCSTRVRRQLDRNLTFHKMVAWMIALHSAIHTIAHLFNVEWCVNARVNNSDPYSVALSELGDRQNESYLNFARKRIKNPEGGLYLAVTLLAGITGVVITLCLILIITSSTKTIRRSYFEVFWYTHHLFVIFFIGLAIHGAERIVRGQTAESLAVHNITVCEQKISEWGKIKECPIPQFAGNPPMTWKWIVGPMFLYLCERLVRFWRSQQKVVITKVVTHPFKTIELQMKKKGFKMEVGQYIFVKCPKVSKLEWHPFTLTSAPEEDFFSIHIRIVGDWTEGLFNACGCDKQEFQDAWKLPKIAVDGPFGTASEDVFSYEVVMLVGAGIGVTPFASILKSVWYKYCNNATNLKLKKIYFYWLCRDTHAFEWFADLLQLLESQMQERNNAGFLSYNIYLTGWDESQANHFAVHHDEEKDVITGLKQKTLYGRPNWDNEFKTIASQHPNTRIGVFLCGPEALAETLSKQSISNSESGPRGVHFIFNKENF
In assay [9] the target is NADPH oxidase 4 (Homo sapiens) (UniProt Q9NPH5). As to the kind of experiment: compounds shifting NOX4 Amplex Red fluorescence – cell-based, HEK293-NOX4, tetracycline-induced, NOX inhibitor project, primary screen (AID 1160). The following applies: HEK293-NOX4, Amplex Red H2O2 fluorescence, 45 min; higher = more signal, called active from +8 up or from −8 down.
Sequence of NADPH oxidase 4 (Homo sapiens) (Q9NPH5 whole entry, looked up): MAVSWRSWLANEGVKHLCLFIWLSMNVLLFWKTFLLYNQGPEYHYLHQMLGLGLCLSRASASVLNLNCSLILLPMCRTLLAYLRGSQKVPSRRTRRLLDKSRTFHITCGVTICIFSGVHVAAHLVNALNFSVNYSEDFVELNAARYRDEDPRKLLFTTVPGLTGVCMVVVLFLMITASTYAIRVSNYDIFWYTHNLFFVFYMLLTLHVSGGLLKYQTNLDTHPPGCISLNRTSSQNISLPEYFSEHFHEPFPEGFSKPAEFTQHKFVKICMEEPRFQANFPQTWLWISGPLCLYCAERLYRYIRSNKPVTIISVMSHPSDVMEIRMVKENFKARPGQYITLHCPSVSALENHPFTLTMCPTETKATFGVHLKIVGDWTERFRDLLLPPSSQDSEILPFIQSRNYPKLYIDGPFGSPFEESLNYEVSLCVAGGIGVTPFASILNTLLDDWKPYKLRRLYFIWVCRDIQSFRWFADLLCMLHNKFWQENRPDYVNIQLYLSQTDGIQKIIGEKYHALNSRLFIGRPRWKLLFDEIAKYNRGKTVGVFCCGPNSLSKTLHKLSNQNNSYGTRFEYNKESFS
Assay [10] has as its target NADPH oxidase 5 (Homo sapiens) (UniProt Q96PH1). The assay can be described thus: compounds shifting NOX5 Amplex Red fluorescence – cell-based, HEK293-NOX5, NOX inhibitor project, primary screen (AID 1161). The following applies: HEK293-NOX5, ionomycin, 45 min, higher = more signal.

Sequence of NADPH oxidase 5 (Homo sapiens) (Q96PH1 whole entry, looked up): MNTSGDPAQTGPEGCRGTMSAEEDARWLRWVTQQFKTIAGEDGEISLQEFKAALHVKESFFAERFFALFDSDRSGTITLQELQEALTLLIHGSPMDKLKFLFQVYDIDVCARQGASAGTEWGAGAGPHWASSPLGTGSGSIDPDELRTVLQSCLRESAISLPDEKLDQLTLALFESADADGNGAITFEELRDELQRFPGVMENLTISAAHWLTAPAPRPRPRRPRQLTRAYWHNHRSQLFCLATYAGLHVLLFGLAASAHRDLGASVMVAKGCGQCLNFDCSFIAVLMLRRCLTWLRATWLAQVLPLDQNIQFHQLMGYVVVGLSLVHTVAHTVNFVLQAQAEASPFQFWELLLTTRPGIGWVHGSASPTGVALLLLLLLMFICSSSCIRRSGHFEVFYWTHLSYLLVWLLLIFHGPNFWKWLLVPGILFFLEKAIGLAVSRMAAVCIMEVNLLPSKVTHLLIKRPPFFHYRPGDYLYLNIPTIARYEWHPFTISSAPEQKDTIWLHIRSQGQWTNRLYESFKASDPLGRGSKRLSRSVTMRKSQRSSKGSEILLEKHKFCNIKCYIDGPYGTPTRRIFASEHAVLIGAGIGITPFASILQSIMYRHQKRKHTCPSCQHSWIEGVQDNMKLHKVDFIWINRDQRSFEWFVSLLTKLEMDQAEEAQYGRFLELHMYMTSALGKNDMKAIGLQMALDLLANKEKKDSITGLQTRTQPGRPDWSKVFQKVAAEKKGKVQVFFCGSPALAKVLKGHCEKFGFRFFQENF

For the compound `COC(=O)c1ccc(OC)c(/C=C\CC(OC(C)=O)c2ccccc2)c1` (stereo not given), the z-score in assay [1] is 0.0491 (inactive); in assay [3], 8.02 (active); in [4] it was 0.898 (inactive); in assay [5], -0.358 (inactive); in assay [6], 0.303 (inactive); in assay [7], -0.0878. Moreover, the z-score in [8] is 0.0248 (inactive); in assay [9], 0.415 (inactive); in [10] it was -1.65. In addition, the composite z-score in [2] is -0.795.

On to `COCCOC(=O)N1C(=O)[C@@]2(c3cc(C#Cc4ccc(OC)cc4)ccc31)[C@H](C(=O)N1CCN(c3ncccn3)CC1)[C@H]1C(=O)O[C@H](c3ccccc3)[C@H](c3ccccc3)N1[C@@H]2c1ccc(O)cc1`, for which the z-score is 0.831 (inactive) in assay [1]; 1.39 (inactive) in [3]; -0.306 (inactive) in assay [4]; -0.119 (inactive) in [5]; -0.541 (inactive) in assay [6]; 1.59 in [7]. Also, the results for the z-score in assay [8], in assay [9] and in assay [10] were 0.586 (inactive), 0.19 (inactive) and 1.98, respectively. Further, the composite z-score in [2] came out at 0.0773.

On to `C=CCNC(=O)[C@H]1[C@@H]2C(=O)O[C@@H](c3ccccc3)[C@@H](c3ccccc3)N2[C@@H](c2ccc(O)cc2)[C@]12C(=O)N(C(=O)OCCOC)c1ccc(C#CCCO)cc12`, for which the z-score in assay [1] was 1.23 (inactive); in assay [3], 1.89 (inactive); in [4] it was 0.658 (inactive); in assay [5], 0.958 (inactive); in assay [6], 0.418 (inactive); in assay [7] it was 0.102. Moreover, the z-score in assay [8] was 0.74 (inactive); in [9], 0.261 (inactive); in [10] it was 0.533. Besides, the composite z-score in assay [2] was found to be 0.0341.

In the case of `O=C/C=C/c1ccc2c(c1)OCO2`, the z-score in assay [1] is 0.586 (inactive); in assay [3], -0.448 (inactive); in assay [4], -1.11 (inactive); in assay [5] it was 0.321 (inactive); in [6], -2.47 (inactive); in [7], 1.25. Also, the figures for the z-score in [8], in assay [9] and in [10] were -0.41 (inactive), -0.502 (inactive) and 0.961, respectively. The composite z-score in [2] is -0.205.

As for `COC(=O)c1ccc(C23CC2(C(NP(=O)(c2ccccc2)c2ccccc2)c2ccccc2)C3)cc1` (stereo not given), the z-score in assay [1] is -0.402 (inactive); in assay [3] it was 7.74 (inactive); in [4], 0.191 (inactive); in assay [5] it was -0.279 (inactive); in assay [6], -1.02 (inactive); in assay [7] it was 1.36. For the same compound, the z-score in [8] was -0.489 (inactive); in [9], -0.652 (inactive); in [10], -4.37. Besides, the composite z-score in assay [2] was found to be 1.08.

For the compound `COC(=O)C[C@@H]1C[C@H](C)[C@]2(O1)C(=O)N(Cc1ccccc1)c1ccc(NC(C)=O)cc12`, the z-score is 0.442 (inactive) in assay [1]; 1.66 (inactive) in assay [3]; -0.0327 (inactive) in assay [4]; 0.962 (inactive) in assay [5]; 0.0822 (inactive) in [6]; 0.525 in assay [7]. Also, the z-score is 0.627 (inactive) in assay [8], -1.06 (inactive) in assay [9] and 2.27 in assay [10]. The same compound came in with a composite z-score in assay [2] of -0.193.

With `C=CC[C@@]1(C(=O)O)N=C(c2ccc(OCCCO)cc2)O[C@@H]1c1ccccc1N=[N+]=[N-]`, the z-score in assay [1] is 0.232 (inactive); in assay [3], 33.9 (active); in assay [4], 32.2 (active); in assay [5], 2.2 (inactive); in assay [6], 8.02 (active); in [7] it was -0.567. The z-score was -0.973 (inactive) in [8], 1.14 (inactive) in assay [9] and 0.518 in assay [10]. In [2], this compound returned a composite z-score of 0.546.

With `COCCOC(=O)N1C(=O)[C@@]2(c3cc(C#CCC(C(=O)OC)C(=O)OC)ccc31)[C@H](C(=O)N1CCCCCCC1)[C@H]1C(=O)O[C@H](c3ccccc3)[C@H](c3ccccc3)N1[C@@H]2c1ccc(OCCO)cc1`, the z-score was 0.917 (inactive) in [1]; 17.1 (active) in assay [3]; 4.27 (inactive) in [4]; 0.791 (inactive) in assay [5]; 1.14 (inactive) in [6]; -0.0447 in assay [7]. Besides, the z-score was 0.327 (inactive) in assay [8], 0.43 (inactive) in assay [9] and 0.547 in [10]. Further, the composite z-score in assay [2] stood at 2.5.

In the case of `CCN(CC)c1ccc(N2CC=CC34O[C@@H]5/C=C\CCCOC(=O)C5[C@H]3C(=O)N(C(CO)C(C)C)[C@@H]4C2=O)cc1` (stereo not given in full), the z-score in [1] is -0.522 (inactive); in [3], 1.38 (inactive); in assay [4], 0.486 (inactive); in assay [5], 0.883 (inactive); in assay [6], 0.648 (inactive); in [7] it was -0.713. The z-score in [8] was 0.0116 (inactive); in assay [9], 0.337 (inactive); in assay [10], 0.492. Further, the composite z-score in [2] was -0.137.

Take `O=C1O[C@H](c2ccccc2)[C@H](c2ccccc2)N2[C@H]1[C@@H](C(=O)Nc1nc3ccccc3s1)[C@]1(C(=O)Nc3ccccc31)[C@H]2c1ccc(O)cc1`: the z-score in [1] was -0.626 (inactive); in assay [3] it was 1.53 (inactive); in [4], 2.51 (inactive); in [5], 0.486 (inactive); in [6], 1.69 (inactive); in assay [7], 0.192. Besides, the z-score in assay [8] was 0.844 (inactive); in [9], 0.479 (inactive); in assay [10], 0.201. This compound registered a composite z-score in assay [2] of -0.294.

`C=C[C@H](COC(C)=O)N(Cc1ccc(OC(C)=O)c(OC)c1)S(=O)(=O)c1ccc(Br)cc1`: the z-score was 1.49 (inactive) in [1]; 3.23 (inactive) in assay [3]; -1.11 (inactive) in [4]; -0.827 (inactive) in assay [5]; -1.15 (inactive) in assay [6]; 2 in [7]. For the same compound, the values for the z-score in assay [8], in [9] and in assay [10] were -4.68 (inactive), -0.87 (inactive) and -1.95, respectively. In assay [2], this compound yielded a composite z-score of 0.19.

As for `COc1cc2c(cc1O)C(C)N(Cc1cccc(OC(F)(F)F)c1)CC2` (stereo not given), the z-score in assay [1] was 0.126 (inactive); in assay [3], 2.96 (inactive); in [4], 0.328 (inactive); in [5], 2.09 (inactive); in assay [6] it was 0.573 (inactive); in assay [7], -0.0952. Besides, the z-score in [8] is -3.51 (inactive); in assay [9], -2.46 (inactive); in assay [10], -3.03. The same compound displayed a composite z-score in assay [2] of -0.0015.

Consider `COc1ccc(C(=O)Nc2cccc(CN3C(=O)[C@]4(O[C@H](CC(=O)N5CCC[C@H]5CO)[C@@H]([Si](C)(C)c5ccc(OC)cc5)[C@@H]4C)c4ccccc43)c2)cc1`, for which the z-score in assay [1] is 0.0295 (inactive); in assay [3], 4.29 (inactive); in assay [4], 1.45 (inactive); in [5], -0.546 (inactive); in assay [6], 0.451 (inactive); in assay [7], 1.97. For the same compound, the z-score in assay [8] is 2.73 (inactive); in [9], 1.65 (inactive); in assay [10], 4.27. In addition, in assay [2], the composite z-score is -0.012.
